Source: PubChem BioAssay (National Center for Advancing Translational Sciences (NCATS))
Sampled rows, rich in hits. Any-hit rate of the full collection: about 6%.
PLK1 PBD block: blocks phosphopeptide binding to human PLK1 polo-box domain; Plk1 PBD binding of FITC phosphopeptide, fluorescence polarization; Potency, µM, inactives show max response, negative = inhibition, most hits filed as inhibitors; 2.8% of 360,000 active; further: series mostly up to about 57 µM; nearly all actives have a fitted effect of over 65% in size
Target sequence (P53350 whole entry, looked up, the tested form may be a part): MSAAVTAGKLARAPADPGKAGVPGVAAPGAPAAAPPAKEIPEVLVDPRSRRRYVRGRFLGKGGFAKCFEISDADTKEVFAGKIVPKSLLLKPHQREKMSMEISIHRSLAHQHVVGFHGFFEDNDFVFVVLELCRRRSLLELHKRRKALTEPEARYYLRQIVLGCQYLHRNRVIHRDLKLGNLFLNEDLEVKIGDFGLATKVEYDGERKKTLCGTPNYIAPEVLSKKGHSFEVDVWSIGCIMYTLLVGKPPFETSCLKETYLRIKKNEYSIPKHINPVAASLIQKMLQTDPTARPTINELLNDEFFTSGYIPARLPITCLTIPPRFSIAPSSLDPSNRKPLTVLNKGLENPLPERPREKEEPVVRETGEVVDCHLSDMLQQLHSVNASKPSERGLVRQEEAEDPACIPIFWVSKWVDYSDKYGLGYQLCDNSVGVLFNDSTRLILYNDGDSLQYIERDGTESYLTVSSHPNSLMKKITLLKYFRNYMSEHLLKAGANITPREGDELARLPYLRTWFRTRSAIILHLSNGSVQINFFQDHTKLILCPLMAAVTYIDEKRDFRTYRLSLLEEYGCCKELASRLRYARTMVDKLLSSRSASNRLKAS
VDR inh: blocks the human vitamin D receptor; P11473; VDR-SRC2-3 peptide fluorescence polarization, 2 h; Potency, µM, for the others: max response, negative = inhibition, usual class: inhibitors; 0.93% of 400,000 active
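Two reagent solutions held at 4 deg C in the dark were dispensed, compounds pinned at 23 nl, and the mixture incubated 2 h at room temperature. Read-out: fluorescence polarization of VDR–SRC2-3 peptide binding.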
Tau fluor cs: counter-screen for tau fibril formation inhibitors | tau K18 P301L Alexa594 fluorescence, heparin fibrillization | Potency, µM (highest dose often 57.7 µM), without a hit: top-dose activity change, negative = decrease | 0.93% of 280,000 active | AID 1463; further: nearly all actives have a fitted effect of over 55% in size
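Human K18 P301L tau (15 uM unlabeled plus 0.24 uM Alexa 594-labeled, final) in 100 mM sodium acetate pH 7 was mixed with compound and 20 uM heparin and incubated 6 hr at 37 C.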
Tau fibril ThT: blocks human tau fibril formation measured by thioflavin T | P10636 | recombinant tau K18 P301L, heparin-induced fibrillization, ThT fluorescence | Potency, µM (doses to about 57.4 µM), inactives show at the highest dose activity, negative = inhibition, most hits filed as inhibitors | 2.1% of 270,000 active | AID 1460; further: nearly all actives have a fitted effect of over 55% in size
Target sequence (P10636 561-689 P618L limits assumed): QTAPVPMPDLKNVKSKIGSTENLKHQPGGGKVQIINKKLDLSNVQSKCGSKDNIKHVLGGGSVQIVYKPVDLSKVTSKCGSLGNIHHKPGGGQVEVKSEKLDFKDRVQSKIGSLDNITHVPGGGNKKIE
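Using a mix of unlabeled (15 uM) and Alexa 594-labeled (0.24 uM) tau K18 P301L, heparin-triggered fibrillization over 6 hr at 37 C was scored by ThT fluorescence.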
Tau fibril FP: inhibitors of human tau fibril formation. AID 1468. 0.39% of 280,000 active. K18 P301L tau heparin fibrillization, Alexa594 FP, 6 h. P10636. Potency, µM (top dose mostly 57.7 µM), without a hit: at the highest dose activity, negative = inhibition, most hits filed as inhibitors; further: nearly all actives have a fitted effect of over 55% in size
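Human K18 P301L fragment (15 uM unlabeled plus 0.24 uM Alexa 594-labeled) in 100 mM sodium acetate pH 7 with compound, aggregation induced by 20 uM heparin for 6 hr at 37 C. ThT (30 uM) added for 1 hr, then Alexa 594 FP read.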
Sfp inh: blocks B. subtilis Sfp PPTase activity. Q9F4F7. Biochemical Sfp PPTase activity, qHTS. Potency, µM, inactives show largest response in the series, negative = inhibition, hits mostly inhibitors. 3.5% of 310,000 active. AID 1490;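 further: the enzyme is Sfp with the accession as filed and its product quenches rhodamine fluorescence; 0% = enzyme reaction without inhibitor and -100% = no enzyme wells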
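Reaction rates are the 30-min fluorescence difference (ex 525, em 598 nm) in wells containing 15 nM Sfp, 5 uM rhodamine-CoA and 12.5 uM BHQ-2-YbbR at pH 7.6 with 10 mM MgCl2.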
* hit, by the source's call; ? = inconclusive; . = not tested or not shown; ! = not active in a repeat; [ ] = another dose, or the depositor's remark. The call rests on the fitted dose curve; in most records, active means well fitted curve in the direction sought with a large enough effect; inconclusive means small, poorly fitted or top-dose-only effect, or another doubt; inactive means no such curve, though single readings can be large; an effect the other way counts as inactive or inconclusive. Unless noted, on the % scale 0 is the no-effect control and ±100 the full control effect; potency means the concentration at half of the fitted maximal effect.

SMILES	PLK1 PBD block	VDR inh	Tau fluor cs	Tau fibril ThT	Tau fibril FP	Sfp inh
O=S(=O)(c1ccc2c(c1)CCCN2)N1CCCC1	-7.3%	7.0%	.	.	.	.
Cc1nc2c(C#N)c[nH]n2c(=O)c1Cc1ccccc1	-10.4%	11.9%	-0.9%	-2.9%	-6.0%	4.2%
Cc1cccc(N=C2NC(=O)/C(=C/c3cccn3C)S2)c1C	-5.9%	10.0%	-21.2%	?	-4.2%	79.4µM*
O=[N+]([O-])c1ccc(Sc2ccc(F)cc2)nc1	1.0%	-12.5%	.	.	.	.
O=C(Nc1ccon1)C1CCN(S(=O)(=O)c2cccs2)CC1	3.36µM*	-25.2%	0.5%	-2.5%	0.5%	21.5%
Cc1cc(-c2ccccc2)nc(N(C)NC(=O)c2cccc(C(F)(F)F)c2)c1S(C)(=O)=O	29.9µM*	-10.0%	-20.1%	-10.1%	-10.7%	16.4%
COCCn1c(=O)c(-c2cccs2)nc2cnc(N3CCOCC3)nc21	.	-0.6%	.	.	.	15.3%
O=C(c1cccc(Cl)c1)N(Cc1cccc(F)c1)C1CCS(=O)(=O)C1 (centres undefined)	.	7.7%	-4.5%	4.4%	-6.2%	.
S=c1[nH]nc(-c2ccccc2Cl)n1/N=C/C=C/c1ccco1	?	-4.1%	-15.5%	?	7.2%	56.2µM*
O=C(CN1CCCCC1)Nc1nnc(-c2ccccc2)s1	-8.5%	-12.8%	-10.2%	-11.0%	-3.9%	2.8%
O=C(CSC(=S)N1CCOCC1)Nc1nccs1	-1.0%	27.8%	0.3%	.	-0.8%	0.5%
CC(NC(=O)c1ccc2c(c1)N(Cc1ccc(Cl)cc1)C(=O)c1ccccc1S2=O)c1ccccc1 (centres undefined)	.	-9.3%	-17.2%	-4.6%	-17.3%	.
CC(=O)/C(N)=N/Nc1cccc(Cl)c1	-0.1%	9.3%	?	?	15.8%	-10.6%
Cc1ccsc1/C=C1/SC(N2CC(C)OC(C)C2)=NC1=O (centres undefined)	29.9µM*	-17.1%	-7.2%	?	-2.0%	56.2µM*
COc1ccc(C2c3sc(=O)[nH]c3SC3C(=O)N(c4ccccc4)C(=O)C32)cc1 (centres undefined)	?	-19.9%	-22.2%	?	-6.2%	-9.6%
Cc1ccc(N2CC(NC(=O)c3cc4ccccc4o3)CC2=O)cc1 (centres undefined)	.	11.2%	-14.2%	-11.7%	-13.0%	.
CC1(C)CC(=O)C(C(C2=C(O)CC(C)(C)CC2=O)c2ccc([N+](=O)[O-])cc2)C(=O)C1 (centres undefined)	-11.6%	?	-17.6%	?	?	17.8µM*
COc1ccc(NC(=O)N2CCC3(CC2)CCN(C(=O)c2cnccn2)CC3)cc1	.	-0.5%	.	.	.	21.3%
O=C(O)c1cc2n(n1)C(C(F)(F)F)CC(C1CC1)N2 (centres undefined)	23.8µM*	?	-7.6%	.	8.6%	1.9%
Cc1nc2c(C(=O)NCCc3ccc(Cl)cc3)c[nH]n2c(=O)c1Cc1ccccc1F	.	-23.2%	-28.6%	?	-11.0%	.
CCCCCCCc1ccc(C2NC(=S)NC3=C2C(=O)c2ccccc23)cc1 (centres undefined)	21.2µM*	?	-15.8%	-2.2%	1.8%	14.5%
CCN(CC)CCOC(=O)c1ccc(N/C=C(/C#N)c2nc(-c3ccc(OC)cc3)cs2)cc1	-7.7%	26.2%	-14.1%	.	11.1%	56.2µM*
Nn1cnnc1N/N=C/c1ccc(Cl)c([N+](=O)[O-])c1	-21.5%	?	-25.9%	25.1µM*	?	?
Cc1ccc(C)c(N2C(=O)C3C4C=CC(CC4)C3C2=O)c1 (centres undefined)	-7.2%	13.8%	.	.	.	-2.3%
COc1ccccc1C(=O)NC(=O)CSc1nc(C)cs1	-5.1%	2.7%	.	.	.	.
SMILES	PLK1 PBD block	VDR inh	Tau fluor cs	Tau fibril ThT	Tau fibril FP	Sfp inh
C/C(N)=C(/C#N)C(=O)COC(=O)C1CCN(S(=O)(=O)c2cccs2)CC1	3.2%	-13.2%	.	.	.	.
COc1cccc(CN2CC(C(=O)NCCc3ccc(C)s3)CCC2=O)c1 (centres undefined)	-5.6%	4.8%	.	.	.	11.4%
COc1ccc(C(=O)Nc2ccc(NC(=O)c3cccs3)c(OC)c2)cc1Cl	7.5%	-12.6%	?	?	-5.2%	19.0%
CC(=O)c1ccc(N=Nc2ccc(N)cc2)cc1	-6.4%	16.7%	?	0.562µM*	-5.2%	2.6%
CNC(=S)N/N=C/c1cn(CCOc2cccc(OC)c2)c2ccccc12	-0.1%	-13.0%	?	?	15.2%	?
COc1ccccc1-c1cc(C(=O)NC2CCN(C)CC2)c2ccc(Cl)c(C)c2n1	-4.9%	12.4%	.	.	.	56.2µM*
O=C(CNc1ccc2ccccc2c1)N/N=C/c1ccc(OC(=O)/C=C/c2ccco2)cc1	-7.1%	8.1%	7.08µM*[quencher]	5.01µM*	-13.3%	0.5%
O=c1c2cnn(-c3ccc(Cl)cc3)c2ncn1Cc1ccc(Cl)cc1Cl	.	-1.3%	-6.0%	-1.5%	-11.9%	.
Cc1cc(C)n(-c2nc3ccccc3nc2Nc2ccc(N(C)C)cc2)n1	.	-13.7%	17.8µM*[quencher]	?	?	.
CCOc1ccc(N)c(SSc2cc(OCC)ccc2N)c1	1.68µM*	10µM*	.	.	.	2.82µM*
Cc1nc(CS(=O)(=O)c2ccccc2)cc(N2CCOCC2)n1	2.99µM*	-25.7%	-1.2%	-9.6%	3.3%	3.4%
CC(NCC1(N2CCOCC2)CCCCC1)C(=O)Nc1ccc(Cl)cc1Cl (centres undefined)	-2.1%	-9.2%	-10.1%	-11.5%	5.3%	56.2µM*
CCOC(=O)C1=C(CSc2nc3c(cc2C#N)CN(C)CC3)OC(N)=C(C#N)C1c1ccncc1 (centres undefined)	-27.2%	-21.6%	-27.4%	?	?	?
CCCn1c(SCC(=O)N2CCCCC2)nnc1C(C)C	10.6µM*	79.4µM*	6.0%[2.34 µM]	-0.6%	3.2%	13.3%
NC(c1csc(Nc2nccc(C(F)(F)F)n2)n1)C1CCCCC1 (centres undefined)	-5.4%	.	.	.	.	.
CC(C)C1=CC2=CC[C@@H]3[C@@](C)(C(=O)O)CCC[C@]3(C)C2CC1 (some centres undefined)	.	.	-9.3%	-11.7%	-6.5%	-4.6%
O=S(=O)(Nc1cccc(Cl)c1)c1ccc2[nH]c3c(c2c1)CCCCCC3	.	5.8%	8.91µM*[quencher]	-9.6%	?	.
Cc1cccc(CN2CCN(C3CN(CCc4ccccc4)S(=O)(=O)C3)CC2)c1 (centres undefined)	4.2%	.	.	.	.	.
